{"source": "a collection of fitness landscapes (doi:10.1016/j.celrep.2020.107928)", "parents": {"B1": {"name": "Caulobacter ParB omega fusion; a variant is named by its letters at X, in order, B8GW30 (parent)", "chain": "MESVVVGEPGMSEGRRGLGRGLSALLGEVDAAPAQAPGEQLGGSREAPIEILQRNPDQPRRTFREEDLEDLSNSIREKGVLQPILVRPSPDTAGEYQIVAGERAWRAAQRAGLKTVPIMVRELDDLAVLEIGIIENVQRADLNVLEEALSYKVLMEKFERTQENIAQTIGKSXSHVANXMRLLXLPDEVQSYLVSGELTAXHARAIAAAADPVALAKQIIEGGLSVRETEALARKAPNLSAGKSKGGRPPRVKDTDTQALESDLSSVLGLDVSIDHRGSTGTLTITYATLEQLDDLCNRLTRGI"}}, "note": "Over roughly 81,000 sequences, “one-hybrid fitness for binding parS DNA” has its median near -0.17; the highest 2% begin near 0.51. This is one part of a sample in which the highest values are shown more often than they occur."}
{"variants_of": "B1", "assay": "one-hybrid fitness for binding parS DNA (scaled: cognate 1, non-cognate 0); higher = stronger binding", "conditions": "with parS DNA site", "how_it_was_run": "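Bacterial one-hybrid selection in E. coli USO rpoZ- hisB- pyrF- with a HIS3 reporter carrying the site 19 bp from the promoter, screening Caulobacter ParB libraries with four specificity codons randomised (NNS). Cells grew 48 hours at 37°C on M9-minus-histidine plus 0.1 mM IPTG and 5 mM 3-AT. Plasmids before and after selection were Illumina-sequenced, three replicate libraries pooled, and variants under 10 reads dropped. Fitness is the log change in variant-to-wild-type read ratio, rescaled to cognate 1, non-cognate 0.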"}
{"variant": "RMKN", "one-hybrid fitness for binding parS DNA": 0.432}
{"variant": "RMVD", "one-hybrid fitness for binding parS DNA": "≤ 0.2"}
{"variant": "RMKH", "one-hybrid fitness for binding parS DNA": 0.24}
{"variant": "RMKS", "one-hybrid fitness for binding parS DNA": 0.832}
{"variant": "LRAY", "one-hybrid fitness for binding parS DNA": "≤ 0.2"}
{"variant": "TDIK", "one-hybrid fitness for binding parS DNA": "≤ 0.2"}
{"variant": "RAKF", "one-hybrid fitness for binding parS DNA": 0.385}
{"variant": "WVHG", "one-hybrid fitness for binding parS DNA": "≤ 0.2"}
{"variant": "RCEL", "one-hybrid fitness for binding parS DNA": "≤ 0.2"}
{"variant": "THTA", "one-hybrid fitness for binding parS DNA": "≤ 0.2"}
{"variant": "PWVT", "one-hybrid fitness for binding parS DNA": "≤ 0.2"}
{"variant": "RVMY", "one-hybrid fitness for binding parS DNA": 0.455}
{"variant": "RVMS", "one-hybrid fitness for binding parS DNA": 0.997}
{"variant": "RVMF", "one-hybrid fitness for binding parS DNA": 0.243}
{"variant": "RVMP", "one-hybrid fitness for binding parS DNA": "≤ 0.2"}
{"variant": "RVMC", "one-hybrid fitness for binding parS DNA": 0.95}
{"variant": "RVMN", "one-hybrid fitness for binding parS DNA": 0.388}
{"variant": "RVMH", "one-hybrid fitness for binding parS DNA": "≤ 0.2"}
{"variant": "RVMG", "one-hybrid fitness for binding parS DNA": 0.971}
{"variant": "RVML", "one-hybrid fitness for binding parS DNA": "≤ 0.2"}
{"variant": "RVMM", "one-hybrid fitness for binding parS DNA": 0.287}
{"variant": "RVMT", "one-hybrid fitness for binding parS DNA": 0.885}
{"variant": "RVMD", "one-hybrid fitness for binding parS DNA": "≤ 0.2"}
{"variant": "KMVW", "one-hybrid fitness for binding parS DNA": "≤ 0.2"}
{"variant": "WMRR", "one-hybrid fitness for binding parS DNA": "≤ 0.2"}
{"variant": "ALEF", "one-hybrid fitness for binding parS DNA": "≤ 0.2"}
{"variant": "ADCS", "one-hybrid fitness for binding parS DNA": "≤ 0.2"}
{"variant": "VPDS", "one-hybrid fitness for binding parS DNA": "≤ 0.2"}
{"variant": "AAKA", "one-hybrid fitness for binding parS DNA": "≤ 0.2"}
{"variant": "RAKA", "one-hybrid fitness for binding parS DNA": 0.737}
{"variant": "RAVA", "one-hybrid fitness for binding parS DNA": 0.542}
{"variant": "VWKI", "one-hybrid fitness for binding parS DNA": "≤ 0.2"}
{"variant": "LDDF", "one-hybrid fitness for binding parS DNA": "≤ 0.2"}
{"variant": "EYSA", "one-hybrid fitness for binding parS DNA": "≤ 0.2"}
{"variant": "RYLA", "one-hybrid fitness for binding parS DNA": 0.608}
{"variant": "RYKA", "one-hybrid fitness for binding parS DNA": 0.793}
{"variant": "NYSA", "one-hybrid fitness for binding parS DNA": "≤ 0.2"}
{"variant": "RYSA", "one-hybrid fitness for binding parS DNA": 0.535}
{"variant": "NYLA", "one-hybrid fitness for binding parS DNA": "≤ 0.2"}
{"variant": "RYWA", "one-hybrid fitness for binding parS DNA": 0.554}
{"variant": "DYKA", "one-hybrid fitness for binding parS DNA": "≤ 0.2"}
{"variant": "RYVA", "one-hybrid fitness for binding parS DNA": 0.508}
{"variant": "LTIQ", "one-hybrid fitness for binding parS DNA": "≤ 0.2"}
{"variant": "LMSQ", "one-hybrid fitness for binding parS DNA": "≤ 0.2"}
{"variant": "GCEC", "one-hybrid fitness for binding parS DNA": "≤ 0.2"}
{"variant": "QYSE", "one-hybrid fitness for binding parS DNA": "≤ 0.2"}
{"variant": "MSRC", "one-hybrid fitness for binding parS DNA": "≤ 0.2"}
{"variant": "RYRA", "one-hybrid fitness for binding parS DNA": 0.727}
{"variant": "RYIA", "one-hybrid fitness for binding parS DNA": 0.496}
{"variant": "AYGA", "one-hybrid fitness for binding parS DNA": "≤ 0.2"}
{"variant": "PYQA", "one-hybrid fitness for binding parS DNA": "≤ 0.2"}
{"variant": "SYQA", "one-hybrid fitness for binding parS DNA": "≤ 0.2"}
{"variant": "RYQA", "one-hybrid fitness for binding parS DNA": 0.562}
{"variant": "RYHA", "one-hybrid fitness for binding parS DNA": 0.545}
{"variant": "RYGA", "one-hybrid fitness for binding parS DNA": 0.539}
{"variant": "SYGA", "one-hybrid fitness for binding parS DNA": "≤ 0.2"}
{"variant": "NYRA", "one-hybrid fitness for binding parS DNA": "≤ 0.2"}
{"variant": "KHQR", "one-hybrid fitness for binding parS DNA": "≤ 0.2"}
{"variant": "QHCK", "one-hybrid fitness for binding parS DNA": "≤ 0.2"}
{"variant": "PRPC", "one-hybrid fitness for binding parS DNA": "≤ 0.2"}
{"variant": "YWNN", "one-hybrid fitness for binding parS DNA": "≤ 0.2"}
{"variant": "YYMS", "one-hybrid fitness for binding parS DNA": "≤ 0.2"}
{"variant": "ILCT", "one-hybrid fitness for binding parS DNA": "≤ 0.2"}
{"variant": "TTSA", "one-hybrid fitness for binding parS DNA": "≤ 0.2"}
{"variant": "RYCA", "one-hybrid fitness for binding parS DNA": 0.46}
{"variant": "RYPA", "one-hybrid fitness for binding parS DNA": 0.212}
{"variant": "RYYA", "one-hybrid fitness for binding parS DNA": 0.522}
{"variant": "TDNY", "one-hybrid fitness for binding parS DNA": "≤ 0.2"}
{"variant": "RGDS", "one-hybrid fitness for binding parS DNA": 0.551}
{"variant": "RGNS", "one-hybrid fitness for binding parS DNA": 0.862}
{"variant": "RGDP", "one-hybrid fitness for binding parS DNA": "≤ 0.2"}
{"variant": "RGND", "one-hybrid fitness for binding parS DNA": "≤ 0.2"}
{"variant": "RGNP", "one-hybrid fitness for binding parS DNA": "≤ 0.2"}
{"variant": "RGDN", "one-hybrid fitness for binding parS DNA": "≤ 0.2"}
{"variant": "NNTG", "one-hybrid fitness for binding parS DNA": "≤ 0.2"}
{"variant": "LAFI", "one-hybrid fitness for binding parS DNA": "≤ 0.2"}
{"variant": "TKPY", "one-hybrid fitness for binding parS DNA": "≤ 0.2"}
{"variant": "ASRG", "one-hybrid fitness for binding parS DNA": "≤ 0.2"}
{"variant": "TAAN", "one-hybrid fitness for binding parS DNA": "≤ 0.2"}
{"variant": "VRSP", "one-hybrid fitness for binding parS DNA": "≤ 0.2"}
{"variant": "TLKS", "one-hybrid fitness for binding parS DNA": "≤ 0.2"}
{"variant": "RIIP", "one-hybrid fitness for binding parS DNA": "≤ 0.2"}
{"variant": "RIPD", "one-hybrid fitness for binding parS DNA": "≤ 0.2"}
{"variant": "RIPS", "one-hybrid fitness for binding parS DNA": 0.812}
{"variant": "RIPH", "one-hybrid fitness for binding parS DNA": "≤ 0.2"}
{"variant": "RIID", "one-hybrid fitness for binding parS DNA": "≤ 0.2"}
{"variant": "RIIS", "one-hybrid fitness for binding parS DNA": 0.994}
{"variant": "QKRS", "one-hybrid fitness for binding parS DNA": "≤ 0.2"}
{"variant": "YTMT", "one-hybrid fitness for binding parS DNA": "≤ 0.2"}
{"variant": "HPWL", "one-hybrid fitness for binding parS DNA": "≤ 0.2"}
{"variant": "RNKQ", "one-hybrid fitness for binding parS DNA": "≤ 0.2"}
{"variant": "RNVQ", "one-hybrid fitness for binding parS DNA": "≤ 0.2"}
{"variant": "RNVK", "one-hybrid fitness for binding parS DNA": "≤ 0.2"}
{"variant": "RNKG", "one-hybrid fitness for binding parS DNA": 0.941}
{"variant": "RNKK", "one-hybrid fitness for binding parS DNA": "≤ 0.2"}
{"variant": "RNVG", "one-hybrid fitness for binding parS DNA": 0.619}
{"variant": "MYPT", "one-hybrid fitness for binding parS DNA": "≤ 0.2"}
{"variant": "REFV", "one-hybrid fitness for binding parS DNA": "≤ 0.2"}
